Measured values published in the supplement of paper PMC6953052.
Several values for one entry are separate records, joined by “and”; a condition that tells them apart may be missing. Equal entries are not always repeated. ± gives the standard deviation of the averaged measurements. The full ranking holds about 1,700 compounds; the median of “fraction of GFP-LC3-positive cells (≥5 vesicles/cell)” is about 0.058, and the highest 2% start at about 0.59. The list comes from a sample in which the highest values are over-represented; it also holds similar structures and randomly drawn compounds.

Each compound was assayed on CbCln3 +/+ GFP-LC3 cerebellar neuronal cells (assay: fraction of GFP-LC3-positive cells (≥5 vesicles/cell); higher = more autophagosome accumulation).
In short: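 In 384-well plates at 2 × 10^3 cells per well, GFP-LC3-expressing wild-type or mutant CbCln3 cerebellar cells took ~50 nL of compound in DMSO by pin transfer, in duplicate, for 24 h at 33 °C. Staining with Hoechst 33342 and LysoTracker Red over the final 30 min preceded fixation in 3.2% PFA and imaging of three fields per well at 10×. CellProfiler then counted GFP-LC3 vesicles in each cell, and out-of-focus images were dropped before the fraction of cells with 5 or more vesicles was averaged over duplicates.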

Compound | fraction of GFP-LC3-positive cells
O=c1[nH]c(=O)n([C@H]2C[C@H](O)[C@@H](CO)O2)cc1I [Idoxuridine] | 0.122
CC(C)(C)NC[C@H](O)COc1nsnc1N1CCOCC1.O=C(O)/C=C\C(=O)O [Timolol maleate salt] | 0.0791
CSc1ccc2c(c1)N(CCC1CCCCN1C)c1ccccc1S2.Cl (stereo not drawn) [Thioridazine hydrochloride] | 0.103
O=C(CCCN1CCC(O)(c2ccc(Br)cc2)CC1)c1ccc(F)cc1 [Bromperidol] | 0.0553
Cl.c1ccc(CN(CC2=NCCN2)c2ccccc2)cc1 [Antazoline hydrochloride] | 0.048
CC(C)COCC(CN(Cc1ccccc1)c1ccccc1)N1CCCC1.Cl (stereo not drawn) [Bepridil hydrochloride] | 0.0674
CC(C)COCC(CN(Cc1ccccc1)c1ccccc1)N1CCCC1 (stereo not drawn) | 0.773
NC[C@H]1O[C@H](OC2[C@@H](N)C[C@@H](N)[C@H](O)[C@H]2O[C@@H]2O[C@H](CO)[C@@H](O)[C@H]2O)[C@H](N)[C@@H](O)[C@@H]1O.O=S(=O)(O)O (stereo partly drawn) [Ribostamycin sulfate salt] | 0.0446
CC(C[N+](C)(C)C)OC(N)=O.[Cl-] (stereo not drawn) [Bethanechol chloride] | 0.0276
COc1cc(OC)c(C(=O)CCCN2CCCC2)c(OC)c1.Cl [Buflomedil hydrochloride] | 0.0492
Nc1ccc(S(=O)(=O)Nc2ccnn2-c2ccccc2)cc1 [Sulfaphenazole] | 0.0807
Cl.NCc1ccc(S(N)(=O)=O)cc1 [Mafenide hydrochloride] | 0.087
CCCCOc1cc(C(=O)OCCN(CC)CC)ccc1N.Cl [Benoxinate hydrochloride] | 0.0443
C[N+](C)(C)CCCCCC[N+](C)(C)C.O.O.[Br-].[Br-] [Hexamethonium dibromide dihydrate] | 0.0307
O=S(=O)(NCCNC/C=C/c1ccc(Br)cc1)c1cccc2cnccc12 | 0.0303 ± 0.022
CS(=O)(=O)Nc1ccc([N+](=O)[O-])cc1Oc1ccccc1 [Nimesulide] | 0.0281
Cn1c([N+](=O)[O-])cnc1COC(N)=O [Ronidazole] | 0.116
NC(=O)c1ccc(-c2nc(-c3ccc4c(c3)OCO4)c(-c3ccccn3)[nH]2)cc1 | 0.0591
CCCCC/C=C\C/C=C\CCCCCCCC(N)=O | 0.0698
CCCCC/C=C\C/C=C\CCCCCCCC(N)=O [Linoleamide] | 0.0419
C=C(C)[C@@H]1CC[C@]2(C(=O)O)CC[C@]3(C)[C@H](CC[C@@H]4[C@@]5(C)CC[C@H](O)C(C)(C)[C@@H]5CC[C@]43C)[C@@H]12 [Betulinic acid] [listing 1 of 2 here] | 0.0607
CCCCC/C=C\C/C=C\C/C=C\C=C\[C@@H](O)CCCC(=O)O | 0.0555 ± 0.014
Oc1cc2c(cc1O)CN(C(=S)NCCc1ccc(Cl)cc1)CCC2 [capsazepine] | 0.197
O=C(Nc1ccccc1)c1cc([N+](=O)[O-])ccc1Cl | 0.0781
CCC(=O)[C@@]1(C)[C@H](C)C[C@H]2[C@@H]3CCC4=CC(=O)C=C[C@]4(C)[C@H]3[C@@H](O)C[C@@]21C [Rimexolone] | 0.0676
CCCCNc1cc(C(=O)O)cc(S(N)(=O)=O)c1Oc1ccccc1 [Bumetanide] | 0.0472

Compound | fraction of GFP-LC3-positive cells
C[C@@H](O)[C@H]1C(=O)N2C(C(=O)O)=C(SCCNC=N)C[C@H]12 [Imipenem] | 0.032
CCCCCN(CCCCC)C(=O)C(CCC(=O)[O-])NC(=O)c1ccc(Cl)c(Cl)c1.[Na+] (stereo not drawn) [Lorglumide sodium salt] | 0.0541
Cc1[nH]c(=O)c(C#N)cc1-c1ccncc1 [Milrinone] | 0.0445
CC(N/C(=N/C#N)Nc1ccncc1)C(C)(C)C (stereo not drawn) [Pinacidil] | 0.0667
CCCCC[C@H](O)CC(=O)CCc1ccc(O)c(OC)c1 | 0.0534
CN1CCN2c3ccccc3Cc3ccccc3C2C1.Cl (stereo not drawn) [Mianserine hydrochloride] | 0.0536
CCCC[C@@H](C=O)NC(=O)[C@H](CC(C)C)NC(=O)OCc1ccccc1 [calpeptin] | 0.0616
CC(C)C[C@@H](C=O)NC(=O)[C@H](CC(C)C)NC(=O)OCc1ccccc1 | 0.0921
CC(C)C[C@@H](C=O)NC(=O)[C@H](CC(C)C)NC(=O)[C@H](CC(C)C)NC(=O)OCc1ccccc1 | 0.736 ± 0.077
CCCC[C@@H](C=O)NC(=O)[C@H](CC(C)C)NC(=O)OCc1ccccc1 | 0.088
CC/C(=C(/CC)c1ccc(O)cc1)c1ccc(O)cc1 [Diethylstilbestrol] | 0.0323
O=C(/C=C/c1ccc(O)c(O)c1)OCCc1ccccc1 | 0.624
O=C(O)/C=C/c1ccc(O)c(O)c1 [Caffeic acid] | 0.0546
O=C(/C=C/c1ccc(O)c(O)c1)O[C@@H]1C[C@](O)(C(=O)O)C[C@@H](O)[C@H]1O [Chlorogenic acid] | 0.0755
FC(F)(F)c1ccccc1-n1ccnc1 | 0.0512
O=C(O)CCc1nc(-c2ccccc2)c(-c2ccccc2)o1 [Oxaprozin] | 0.047
COc1ccc2c(c1)C(=O)N(CCc1ccc(S(=O)(=O)NC(=O)NC3CCCCC3)cc1)C(=O)C2(C)C [Gliquidone] | 0.0709
CC(C(=O)[O-])c1cccc(Oc2ccccc2)c1.CC(C(=O)[O-])c1cccc(Oc2ccccc2)c1.CC(C(=O)[O-])c1cccc(Oc2ccccc2)c1.O.O.[Ca+2] (stereo not drawn) [Fenoprofen calcium salt dihydrate] | 0.0249
C[N+](C)(CCOc1ccccc1)Cc1ccccc1.O=C([O-])c1cc2ccccc2cc1O [Bephenium hydroxynaphthoate] | 0.0458
Cc1ccc(NC(=O)c2cccc(N(C)C)c2)cc1NC(=O)c1ccc(O)cc1 | 0.0842 and 0.161
CCCCCCCC/C=C\CCCCCCCC(N)=O | 0.0449
Cl.Clc1ccc(Cn2c(CN3CCCC3)nc3ccccc32)cc1 [Clemizole hydrochloride] | 0.063
CCN(CC)CCOc1ccc(/C(=C(/Cl)c2ccccc2)c2ccccc2)cc1.O=C(O)CC(O)(CC(=O)O)C(=O)O [Clomiphene citrate (Z,E)] | 0.0397
CCOc1ccc(Cc2nccc3cc(OCC)c(OCC)cc23)cc1OCC.Cl [Ethaverine hydrochloride] | 0.0346
NCCc1c[nH]cn1 | 0.0411
CCOC1O[C@H]([C@@H](COCc2ccccc2)OCc2ccccc2)[C@H](OCc2ccccc2)[C@H]1O (stereo partly drawn) [Tribenoside] | 0.102

Compound | fraction of GFP-LC3-positive cells
CCOC(=O)C1=C[C@]2(CC)CCCN3CCc4c(n1c1ccccc41)[C@@H]32 [Vinpocetine] | 0.0378
O=C(O)c1ccc(C2=C3C=CC4=[N]3->[Mn+3]35<-[N]6=C(C=CC6=C(c6ccc(C(=O)O)cc6)c6ccc2[n]63)C(c2ccc(C(=O)O)cc2)=c2ccc([n]25)=C4c2ccc(C(=O)O)cc2)cc1.[Cl-] (stereo not drawn) | 0.0485
COC(=O)Nc1nc2cc(C(=O)c3ccccc3)ccc2[nH]1 [Mebendazole] | 0.619
COC(=O)Nc1nc2cc(Sc3ccccc3)ccc2[nH]1 [Fenbendazole] | 0.24
COC(=O)Nc1nc2cc(SC(C)C)ccc2[nH]1 [Methiazole] | 0.499
CCCSc1ccc2[nH]c(NC(=O)OC)nc2c1 [Albendazole] | 0.548
COC(=O)Nc1nc2cc(C(=O)c3cccs3)ccc2[nH]1 [Nocodazole] | 0.627
CC(C(=O)O)c1ccc(C(=O)c2cccs2)cc1 (stereo not drawn) [Suprofen] | 0.0679
COC(=O)Nc1nc2cc(C(=O)c3cccs3)ccc2[nH]1 [nocodazole] | 0.681
CCCCc1ccc2[nH]c(NC(=O)OC)nc2c1 [Parbendazole] | 0.609
CCCCCCCCCCCCCCCC(=O)NCCc1ccc(O)c(O)c1 [Palmitoyl dopamine] | 0.0673
COc1ccc2cc1Oc1ccc(cc1)C[C@H]1c3cc(c(OC)cc3CCN1C)Oc1c(OC)c(OC)cc3c1[C@H](C2)N(C)CC3 [Tetrandrine] | 0.0783
C=C(C)[C@@H]1CC[C@]2(C(=O)O)CC[C@]3(C)[C@H](CC[C@@H]4[C@@]5(C)CC[C@H](O)C(C)(C)[C@@H]5CC[C@]43C)[C@@H]12 [Betulinic acid] [listing 2 of 2 here] | 0.0563
Cc1ccsc1/C=C/C1=NCCCN1C.O=C(O)C(O)C(O)C(=O)O [Morantel tartrate] | 0.0668
CCN(CC)C(=S)SSC(=S)N(CC)CC [Disulfiram] | 0.687
O=C(O)CCC(=O)c1ccc(-c2ccccc2)cc1 [Fenbufen] | 0.0751
CC[C@]1(O)C[C@@H]2CN(CCc3c([nH]c4ccccc34)[C@@](C(=O)OC)(c3cc4c(cc3OC)N(C)[C@H]3[C@@](O)(C(=O)OC)[C@H](OC(C)=O)[C@]5(CC)C=CCN6CC[C@]43[C@@H]65)C2)C1.O=S(=O)(O)O [vinblastine] | 0.691
CCCCCCCC/C=C\CCCCCCCC(=O)OC[C@@H](O)COP(=O)(O)O [Lysophosphatidic acid] | 0.0399
CCCCCCCC/C=C\CCCCCCCC(=O)OC[C@@H](O)COP(=O)(O)O | 0.039
COc1cc2nc(N3CCN(C(=O)c4ccco4)CC3)nc(N)c2cc1OC.Cl [Prazosin hydrochloride] | 0.156
COc1cc2nc(N3CCN(C(=O)c4ccco4)CC3)nc(N)c2cc1OC [prazocin] | 0.899
COc1cc2nc(N3CCN(C(=O)C4CCCO4)CC3)nc(N)c2cc1OC.Cl (stereo not drawn) [Terazosin hydrochloride] | 0.0471
C[C@]12CC[C@@H]3c4ccc(O)cc4CC[C@H]3[C@@H]1CCC2=O [Estrone] | 0.0194
CC(C)=CC[C@@H](O)C1=CC(=O)c2c(O)ccc(O)c2C1=O [Shikonin] | 0.7
CC/C=C\C/C=C\C/C=C\C/C=C\C/C=C\CCCC(=O)O [Eicosapentaenoic acid (20:5 n-3)] | 0.0669
CC/C=C\C/C=C\C/C=C\C/C=C\C/C=C\CCCC(=O)O | 0.047
